Experimental data published in PubChem BioAssay (NCATS).
Records with an inconclusive call do not appear. Unmarked numbers belong to inactive results. The source made the active and inactive calls. Unless noted, the call rests on the fitted dose curve.

Assays:
[1] = Cell Viability - BJ (AID 421); conditions: BJ fibroblast viability, qHTS;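 further: potency means the concentration at half of the fitted maximal effect; cells exposed to compound for 40 hours at 37 °C before readout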
Method in brief: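 Cytotoxicity in human BJ foreskin fibroblasts is scored as loss of cellular ATP after a 40-hour exposure, measured by luciferase luminescence. Controls are DMSO and 100 uM tamoxifen.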

[2] = Cell Viability - Jurkat (AID 426;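 active means dose-dependent loss of cell ATP signal giving a full or clear fitted curve, ranked by lower potency value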; further: potency means the concentration at half of the fitted maximal effect); conditions: qHTS
Method in brief: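 Jurkat (clone E6-1, human T-cell leukemia) cells, 5000/well in complete medium, were exposed to compound for 40 hr at 37 °C. Viability was read as intracellular ATP by CellTiter-Glo luminescence; AC50 came from Hill fits of concentration-response data.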

[3] = Cell Viability - Hek293 (AID 427;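 active means compounds whose dose-response curve shows a full or clear partial loss of cell viability, called from curve shape rather than a numeric limit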;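 further: potency means the concentration at half of the fitted maximal effect; cells exposed to compound for 40 hours at 37 °C before reading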); conditions: qHTS
Method in brief: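 qHTS, human embryonic kidney (adenovirus-transformed) cells; 40 hr cpd, 37 °C; CellTiter-Glo ATP luminescence. Norm: DMSO = 0, 100 uM tamoxifen = 100% inhibition. Hill-fit AC50.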

[4] = Cell Viability - HepG2 (AID 433); conditions: qHTS;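 further: potency means the concentration at half of the fitted maximal effect; potency for ATP loss meaning cytotoxicity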
Method in brief: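 Read-out is luciferase-based quantitation of cellular ATP as a measure of viable HepG2 cells after 40 h treatment at 37 °C. Signal decrease is scaled between DMSO-only and 100 uM tamoxifen controls, with AC50 fitted by the Hill equation.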

[5] = Cell Viability - MRC5 (AID 434); conditions: MRC5 lung fibroblast viability, qHTS;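 further: potency means the concentration at half of the fitted maximal effect; potency reflects cytotoxicity seen as loss of intracellular ATP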
Method in brief: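 qHTS cytotoxicity in human lung fibroblast MRC5 cells; 40 hr treatment, 37 °C; cellular ATP by luciferase luminescence; DMSO = 0%, 100 uM tamoxifen = 100% inhibition; Hill-fit AC50.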

[6] = Cell Viability - SK-N-SH (AID 435); conditions: SK-N-SH neuroblastoma cell viability qHTS;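 further: potency means the concentration at half of the fitted maximal effect; compound exposure lasted 40 h at 37 °C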
Method in brief: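 Luminescent ATP signal served as the viability read-out after 40 hours of compound treatment of human neuroblastoma SK-N-SH cells. Concentration-response data, scaled between DMSO and 100 uM tamoxifen, gave AC50 values by standard Hill modeling.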

[7] = biological target: Mitogen-activated protein kinase 10 (Mus musculus) (UniProt Q61831); test: JNK3 AlphaScreen Assay (AID 530; active means well fitted curve in either direction with a large enough effect, not every such curve was filed as active;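 further: kinase came from lysate of stimulated human HepG2 cells; signal reports phosphorylation of biotinylated GST-cJun 1-79 at Ser73 with 10 µM ATP; on the % scale 0 is the no-effect control and ±100 the full control effect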); conditions: JNK3 lysate, c-Jun phosphorylation; series mostly up to 57.1 µM
Method in brief: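 Room-temperature AlphaScreen kinase assay; pre-activated HepG2 lysate as JNK3 source, biotin-GST-cJun(1-79) substrate, 10 uM ATP, compound 15 min preincubation.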

[8] = Cell Viability - N2a (AID 540; active means well fitted curve in the direction sought with a large enough effect; an effect the other way counts as inactive or inconclusive; further: nearly all actives have a fitted effect of over 45% in size; further: potency means the concentration at half of the fitted maximal effect;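 on activity change, negative = cytotoxicity: plate controls were DMSO alone for no effect and tamoxifen control for full effect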); conditions: N2a mouse neuroblastoma cell viability; activity change, negative = cytotoxicity: at 92.2 µM (top of the series)
Method in brief: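 Mouse neuroblastoma N2a cells (1500/well) were preincubated 5 hr at 37 °C, then exposed to compounds for 40 hr at 37 °C in complete medium. Viability was read as intracellular ATP by CellTiter-Glo luminescence; AC50 from Hill fits.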

[9] = Cell Viability - NIH 3T3 (AID 541; active means well fitted curve in the direction sought with a large enough effect; an effect the other way counts as inactive or inconclusive;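 further: plate controls were DMSO alone for no effect and tamoxifen positive control for full effect; nearly all actives have a fitted effect of over 25% in size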); conditions: NIH 3T3 cell viability, qHTS; activity change, negative = cytotoxicity: at 92.2 µM (top of the series)
Method in brief: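 NIH 3T3 mouse embryo fibroblasts (1000 cells/well) were plated in complete medium and treated with compound for 40 hr at 37 °C. Viability was read as intracellular ATP by CellTiter-Glo luminescence; AC50 values came from Hill-equation fits of concentration-response data.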

[10] = Cell Viability - HUV-EC-C (AID 542; active means well fitted curve in the direction sought with a large enough effect; an effect the other way counts as inactive or inconclusive; further: nearly all actives have a fitted effect of over 35% in size; further: potency means the concentration at half of the fitted maximal effect; on activity change, negative = cytotoxicity: on the % scale 0 is the no-effect control and ±100 the full control effect); conditions: HUV-EC-C endothelial cell viability, qHTS; series mostly up to 92.2 µM
Method in brief: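 HUV-EC-C normal human vascular endothelial cells, 1000 cells/well, pre-incubated 5 hr at 37 °C, then exposed to compounds for 40 hr at 37 °C in complete medium. Viability measured as intracellular ATP by CellTiter-Glo luminescence; AC50 from Hill fits.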

CCCCC(=O)N(C)C
Potency [1]: > 92 µM
Potency [2]: > 92 µM
Potency [3]: > 92 µM
Potency [4]: > 92 µM
Potency [5]: > 92 µM
Potency [6]: > 92 µM
outcome [7]: inactive
activity change, negative = cytotoxicity [8]: -2.03%
Potency [9]: inactive
Potency [10]: inactive

CCCCC/C=C/C=C/C=O
Potency [1]: > 92 µM
Potency [2]: 29.6 µM (active)
Potency [3]: > 92 µM
Potency [4]: > 92 µM
Potency [5]: > 92 µM
Potency [6]: > 92 µM
outcome [7]: inactive
activity change, negative = cytotoxicity [8]: -106% (active)
activity change, negative = cytotoxicity [9]: -100% (active)
Potency [10]: inactive

CC1=C(/C=C/C(C)=C/C=C/C(C)=C\C=O)C(C)(C)CCC1
Potency [1]: 24.4 µM (active)
Potency [2]: 22.2 µM (active)
Potency [3]: 51.9 µM (active)
Potency [4]: 66.1 µM (active)
Potency [5]: 39.8 µM (active)
Potency [6]: 31.7 µM (active)
outcome [7]: inactive
Potency [8]: 25.1 µM (active)
activity change, negative = cytotoxicity [9]: -120% (active)
Potency [10]: 31.6 µM (active)

Nc1ccc([N+](=O)[O-])c(N)c1
Potency [1]: > 92 µM
Potency [2]: > 92 µM
Potency [3]: > 92 µM
Potency [4]: > 92 µM
Potency [5]: > 92 µM
Potency [6]: > 92 µM
outcome [7]: inactive
activity change, negative = cytotoxicity [8]: 0.888%
Potency [9]: inactive
Potency [10]: inactive

BrC(Br)C(Br)Br
Potency [1]: > 92 µM
Potency [2]: > 92 µM
Potency [3]: > 92 µM
Potency [4]: > 92 µM
Potency [5]: > 92 µM
Potency [6]: > 92 µM
outcome [7]: inactive
activity change, negative = cytotoxicity [8]: 7.56%
Potency [9]: inactive
Potency [10]: inactive

O=C(Cl)c1cccc([N+](=O)[O-])c1
Potency [1]: > 92 µM
Potency [2]: > 92 µM
Potency [3]: > 92 µM
Potency [4]: > 92 µM
Potency [5]: > 92 µM
Potency [6]: > 92 µM
outcome [7]: inactive
activity change, negative = cytotoxicity [8]: 5.21%
Potency [9]: inactive
Potency [10]: inactive

Nc1ccccc1S(=O)(=O)O
Potency [1]: > 92 µM
Potency [2]: > 92 µM
Potency [3]: > 92 µM
Potency [4]: > 92 µM
Potency [5]: > 92 µM
Potency [6]: > 92 µM
outcome [7]: inactive
activity change, negative = cytotoxicity [8]: 4.97%
Potency [9]: inactive
Potency [10]: inactive

O=C(O)c1ccc(Cl)c(Cl)c1
Potency [1]: > 92 µM
Potency [2]: > 92 µM
Potency [3]: > 92 µM
Potency [4]: > 92 µM
Potency [5]: > 92 µM
Potency [6]: > 92 µM
outcome [7]: inactive
activity change, negative = cytotoxicity [8]: 1.1%
Potency [9]: inactive
Potency [10]: inactive

Clc1ccccn1
Potency [1]: > 92 µM
Potency [2]: > 92 µM
Potency [3]: > 92 µM
Potency [4]: > 92 µM
Potency [5]: > 92 µM
Potency [6]: > 92 µM
outcome [7]: inactive
activity change, negative = cytotoxicity [8]: -19.1%
Potency [9]: inactive
Potency [10]: inactive

NS(=O)(=O)O
Potency [1]: > 92 µM
Potency [2]: > 92 µM
Potency [3]: > 92 µM
Potency [4]: > 92 µM
Potency [5]: > 92 µM
Potency [6]: > 92 µM
outcome [7]: inactive
activity change, negative = cytotoxicity [8]: -0.868%
Potency [9]: inactive
Potency [10]: inactive

Cc1cccc(C(=O)O)c1
Potency [1]: > 92 µM
Potency [2]: > 92 µM
Potency [3]: > 92 µM
Potency [4]: > 92 µM
Potency [5]: > 92 µM
Potency [6]: > 92 µM
outcome [7]: inactive
activity change, negative = cytotoxicity [8]: -7%
Potency [9]: inactive
Potency [10]: inactive

NC(=O)c1cccc([N+](=O)[O-])c1
Potency [1]: > 92 µM
Potency [2]: > 92 µM
Potency [3]: > 92 µM
Potency [4]: > 92 µM
Potency [5]: > 92 µM
Potency [6]: > 92 µM
outcome [7]: inactive
activity change, negative = cytotoxicity [8]: -1.6%
Potency [9]: inactive
Potency [10]: inactive

c1ccc2c(c1)ccc1ncccc12
Potency [1]: > 92 µM
Potency [2]: > 92 µM
Potency [3]: > 92 µM
Potency [4]: > 92 µM
Potency [5]: > 92 µM
Potency [6]: > 92 µM
outcome [7]: inactive
activity change, negative = cytotoxicity [8]: -0.126%
Potency [9]: inactive
Potency [10]: inactive

C=CCOC(=O)COCCC(C)C
Potency [1]: > 92 µM
Potency [2]: > 92 µM
Potency [3]: > 92 µM
Potency [4]: > 92 µM
Potency [5]: > 92 µM
Potency [6]: > 92 µM
outcome [7]: inactive
activity change, negative = cytotoxicity [8]: -4.01%
Potency [9]: inactive
Potency [10]: inactive

Nc1nc(CC(=O)O)cs1
Potency [1]: > 92 µM
Potency [2]: > 92 µM
Potency [3]: > 92 µM
Potency [4]: > 92 µM
Potency [5]: > 92 µM
Potency [6]: > 92 µM
outcome [7]: inactive
activity change, negative = cytotoxicity [8]: 6.3%
Potency [9]: inactive
Potency [10]: inactive

CC(=O)OC(C)C
Potency [1]: > 92 µM
Potency [2]: > 92 µM
Potency [3]: > 92 µM
Potency [4]: > 92 µM
Potency [5]: > 92 µM
Potency [6]: > 92 µM
outcome [7]: inactive
activity change, negative = cytotoxicity [8]: 3.96%
Potency [9]: inactive
Potency [10]: inactive
